# Results filed as inconclusive are left out. Calls of active or inactive are those of the source. How the source made its calls: active means hit-call score of the fitted dose curve at least 0.9, where 1 is the maximum; inconclusive means response in the unintended direction; inactive means score below 0.9.
# Experiment: Tanguay_ZF_120hpf_SOMI_legacy: (Legacy) Oregon State University Tanguay Lab 120 Hour Post-fertilization zebrafish Assay for Somite Malformation (AID 2283647)
# Procedure: Tanguay_ZF_120hpf_legacy is a whole embryo, multiplexed endpoint assay using zebrafish larvae exposed for 120 hours post fertilization on a 96-well plate.Tanguay_ZF_120hpf_SOMI_legacy is one of one assay component(s) measured or calculated from the Tanguay_ZF_120hpf_legacy assay. It is designed to make measurements of zebrafish development as detected with brightfield microscopy of developing zebrafish embryos.Data from the assay component Tanguay_ZF_120hpf_SOMI_legacy was analyzed into 1 assay endpoints. This assay endpoint, Tanguay_ZF_120hpf_SOMI_legacy, was analyzed in the positive analysis fitting direction relative to DMSO as the negative control and baseline of activity. Using a type of morphology reporter, gain-of-signal activity can be used to understand changes in developmentals as they relate to the whole embryo. To generalize the intended target to other relatable targets, this assay endpoint is annotated to the zebrafish development intended target family, where the subfamily is somitogenesis.
# Zebrafish husbandry: Tropical 5D wild-type adult zebrafish were housed in at an approximate density of 1000 per 100 gallon tank at the Sinnhuber Aquatic Research Laboratory, Oregon State University, Corvallis, OR. Each tank was kept at standard laboratory conditions of 28C on a 14-h light/10-h dark photoperiod in fish water consisting of reverse osmosis water supplemented with a commercially available salt (Instant Ocean). Spawning funnels were placed into the tanks the night prior, and embryos were collected and staged. To increase bioavailability, the chorion was enzymatically removed using pronase (63.6mg/ml, >/= 3.5U/mg, Sigma-Aldrich: P5147) at 4 hours post fertilization (hpf) using a custom automated dechorionator.Chemical exposures: Six hpf dechorionated embryos were placed 1 embryo per well in a 96-well plate prefilled with 90 ul of EM using automated embryo placement systems (AEPS). Ten microliters of each row of dilution plate 2 was added to 2 exposure plates. The final DMSO concentration used was 0.64% (vol/vol). Thirty-two embryos were also exposed to 5uM trimethyltin chloride (positive control). Plates were sealed to prevent evaporation and foil covered to reduce light exposure and kept in a 28C incubator. Embryos were statically exposed until 120 hpf. At 24 hpf, embryos were assessed for photomotor response using a custom photomotor response analysis tool (PRAT) and for developmental toxicity endpoints (MO24: mortality at 24 hpf, DP: developmental progression, SM: spontaneous movement, and NC: notochord distortion). At 120 hpf, locomotor activity was measured using Viewpoint Zebralab and assessed for 18 endpoints. Zebrafish acquisition and analysis program (ZAAP), a custom program designed to inventory, acquire, and manage zebrafish data, was used to collect developmental endpoints as either present or absent (i.e., binary responses were recorded). If mortality occurred for an embryo (at either 24 or 120 hpf), the non-mortality endpoints were not measured.
SMILES,outcome,AC50
CC(O)CO (stereo not given),inactive,
O=C(O)Cc1cc(I)c(Oc2cc(I)c(O)c(I)c2)c(I)c1,inactive,
Cc1cc(CCN2CCN(c3nsc4ccccc34)CC2)cc2c1NC(=O)CC2(C)C,,3.88 µM (active)
CCCCCCCCOC(=O)CCCCCCCCC(=O)OCCCCCCCC,inactive,
CN(C)C=O,inactive,
CC(C)(C)c1ccc(O)c(C(C)(C)C)c1,inactive,
CN1CCN(c2ccccc2/C=C2\SCCN(c3ccc(Cl)c(Cl)c3)C2=O)CC1,inactive,
CCc1nn(C2CCCCC2)c2cc(C3(C#N)CCC(C(=O)O)CC3)ccc12 (stereo not given),,0.506 µM (active)
CCCCCCCC(=O)O,inactive,
OC1CCCCC1,inactive,
CC(C)(C)CC(C)(C)c1ccc(O)c(-n2nc3ccccc3n2)c1,inactive,
CC[C@H](C)[C@@H](C(=O)O)n1sc2ccccc2c1=O,inactive,
N#C[C@@H]1CC(F)(F)CN1C(=O)CNC1CC2CCC(C1)N2c1ncccn1 (stereo not given in full),inactive,
CC(C)CCCCCCOC(=O)CCCCC(=O)OCCCCCCC(C)C,inactive,
CCCCOCCO,inactive,
CCOC(=O)CC(O)(CC(=O)OCC)C(=O)OCC,inactive,
COc1ccc([N+](=O)[O-])cc1N,inactive,
CCCCCCCCCCCCN1CCCC1=O,inactive,
CCC(C)(C)C1CCC(O)CC1 (stereo not given),inactive,
CCCCCCCCCCCCc1ccccc1S(=O)(=O)O,inactive,

SMILES,outcome,AC50
CCc1ccc(CCOc2ccc(CC3SC(=O)NC3=O)cc2)nc1 (stereo not given),inactive,
OC1CCC(C2CCCCC2)CC1 (stereo not given),inactive,
O=c1c(-c2ccc(O)cc2)coc2cc(O)ccc12,inactive,
CC#C[C@]1(O)CC[C@H]2[C@@H]3CCC4=CC(=O)CCC4=C3[C@@H](c3ccc(N(C)C)cc3)C[C@@]21C,inactive,
c1ccc2c(c1)Cc1ccccc1-2,inactive,
OCCC(F)(F)C(F)(F)C(F)(F)C(F)(F)C(F)(F)C(F)(F)F,inactive,
CC[C@H](c1ccc(O)cc1)[C@@H](CC)c1ccc(O)cc1,inactive,
CN1CCC[C@H]1c1cccnc1,inactive,
CCCOc1sc(C(=O)N2CCC(c3cc(CN)ccc3F)CC2)c(C)c1Br,inactive,
CC(=O)NC1(c2cccc(F)c2)CCN(CC[C@@]2(c3ccc(Cl)c(Cl)c3)CN(c3ccccc3)C(=O)CO2)CC1,inactive,
COCC(C)OCC(C)O (stereo not given),inactive,
CCCCC(CC)COC(=O)CCCCC(=O)OCc1ccccc1 (stereo not given),inactive,
C[C@@H]1C[C@H]2[C@@H]3CCC4=CC(=O)C=C[C@]4(C)[C@@]3(F)[C@@H](O)C[C@]2(C)[C@@]1(O)C(=O)COP(=O)(O)O,inactive,
c1ccc2cc3c(ccc4ccccc43)cc2c1,inactive,
OCCC(F)(F)C(F)(F)C(F)(F)C(F)(F)C(F)(F)C(F)(F)C(F)(F)C(F)(F)F,inactive,
CCCCCCCCC(=O)O,inactive,
O=C(O)c1ccccc1C(c1ccc(O)cc1)c1ccc(O)cc1,inactive,
CCN(CC)CCNc1ccc(CNC=O)c2sc3ccc(OC)cc3c(=O)c12,inactive,
Oc1cc2ccccc2c2ccccc12,,12.4 µM (active)
COC(=O)CCCCC(=O)OC,inactive,

# Reference: PubChem BioAssay (EPA / NIEHS)
